The values that follow come from the antibiotic and cytotoxicity screens of Wong et al. (2023).

Each structure is given as a SMILES string. Out of some 39,000 compounds screened, about 3,300 (8.5%) were called active. Only a selection was taken, and actives are over-represented in it overall.

The assay concerns HepG2. In words: cytotoxicity call (relative viability < 0.9). To be noted: 10 µM.
Turning to `Cc1noc(C)c1S(=O)(=O)N(C)C[C@@H]1OCCCC[C@H](C)Oc2ccc(NS(C)(=O)=O)cc2C(=O)N([C@@H](C)CO)C[C@H]1C`, the cytotoxicity call was “inactive”.
Regarding `C[C@H]1CN([C@@H](C)CO)C(=O)c2cccc(NC(=O)NC3CCCCC3)c2O[C@H]1CN(C)C(=O)Nc1ccc(C(F)(F)F)cc1`, the cytotoxicity call is “active”.
As for `CNc1cc(=O)n(C)c(=O)n1C`, the cytotoxicity call was “inactive”.
In the case of `Cc1ccc(S(=O)(=O)N(C)C[C@@H]2Oc3ccc(NC(=O)CCN4CCOCC4)cc3CC(=O)N([C@@H](C)CO)C[C@H]2C)cc1`, the cytotoxicity call was “inactive”.
For the compound `Cc1nc(COP(=O)(O)O)cc2c1[O][Mn][O]c1c(cc(COP(=O)(O)O)nc1C)CN(CC(=O)O)CCN(CC(=O)O)C2`, the cytotoxicity call was “inactive”.
`CO[C@@H]1CN(C)C(=O)c2cc(NC(=O)Nc3cccc(Cl)c3)ccc2OC[C@H](C)N(C(=O)Nc2c(C)noc2C)C[C@@H]1C`: the cytotoxicity call was “inactive”.
As for `C[C@@H]1CN([C@H](C)CO)C(=O)c2cc(C#CC3CCCCC3)cnc2O[C@H]1CN(C)C(=O)c1ccncc1`, the cytotoxicity call is “inactive”.
With `C[C@H](CO)N1C[C@H](C)[C@H](CN(C)C(=O)Nc2cccc3ccccc23)Oc2ncc(/C=C/c3ccccc3)cc2C1=O` the entry was “inactive”; with `C[C@@H]1CCCCO[C@@H](CN(C)C(=O)CCC(F)(F)F)[C@H](C)CN([C@@H](C)CO)C(=O)c2cc(NC(=O)CCC(F)(F)F)ccc2O1`, “inactive”; with `Cc1ccc(S(=O)(=O)N(C)C[C@@H]2Oc3ccc(NS(=O)(=O)c4ccccc4)cc3CC(=O)N([C@H](C)CO)C[C@H]2C)cc1`, “inactive”.
Turning to `C[C@@H]1CCCCO[C@@H](CN(C)CC2CCCCC2)[C@H](C)CN([C@H](C)CO)C(=O)c2cc(NC(=O)c3ccccc3)ccc2O1`, the cytotoxicity call was “inactive”.
Consider `COc1ccc(COC[C@@]23Oc4ccccc4[C@@H](NC(=O)N2C(=O)c2ccccc2)[C@H]3CO[Si](C)(C)C(C)(C)C)cc1`, for which the cytotoxicity call was “inactive”.
With `O=C(C[C@H]1C[C@@H]2c3cc(NC(=O)C4CCOCC4)ccc3O[C@@H]2[C@@H](CO)O1)NCc1ccc(Cl)cc1`, the cytotoxicity call was “inactive”.
With `CCCCCCc1ccc(O)cc1O` [listing 2 of 2 here], the cytotoxicity call was “active”.
In the case of `C[C@H]1CN([C@@H](C)CO)C(=O)Cc2cc(NC(=O)Cc3ccccc3)ccc2O[C@@H]1CN(C)Cc1ccc(Oc2ccccc2)cc1`, the cytotoxicity call was “inactive”.
As for `CCCCCCc1ccc(O)cc1O` [listing 1 of 2 here], the cytotoxicity call was “inactive”.
As for `COCC(=O)NC1CCN(C2CCNCC2)CC1`, the cytotoxicity call is “inactive”.
Consider `C[C@@H]1CN([C@H](C)CO)S(=O)(=O)c2ccc(-c3ccc(F)cc3)cc2O[C@H]1CN(C)S(C)(=O)=O`, for which the cytotoxicity call was “inactive”.
Turning to `O=C(C[C@H]1C[C@@H]2c3cc(NC(=O)c4ccc5c(c4)OCO5)ccc3O[C@@H]2[C@H](CO)O1)NCc1ccc(Oc2ccccc2)cc1`, the cytotoxicity call was “inactive”.
With `CN1C(=O)c2cc(NC(=O)c3ccc(C(F)(F)F)cc3)ccc2OC[C@@H]2O[C@H](CC(=O)NC3Cc4ccccc4C3)CC[C@@H]21` the entry was “inactive”; with `COc1ccc(NC(=O)N(C)C[C@@H]2Oc3ccc(NC(=O)CCN4CCOCC4)cc3CC(=O)N([C@H](C)CO)C[C@@H]2C)cc1`, “inactive”.
